# Laboratory results published in paper PMC5540273 (PLoS ONE, 2017).
# Legend:
# Settings in all cases: concentration: 1 μM,replicates: in singlicate; n = 1
# CDK8 = system: CDK8
# CDK9 = system: CDK9
# CDKL1 = system: CDKL1
# CDKL2 = system: CDKL2
# CDKL3 = system: CDKL3
# CDKL5 = system: CDKL5
# CHEK1 = system: CHEK1
# CHEK2 = system: CHEK2
# CIT = system: CIT
# CLK1 = system: CLK1
# CLK2 = system: CLK2
# CLK3 = system: CLK3
# CLK4 = system: CLK4
# CSF1R-autoinhibited = system: CSF1R-autoinhibited
# CSF1R = system: CSF1R
# CSK = system: CSK
# CSNK1A1L = system: CSNK1A1L
# CSNK1A1 = system: CSNK1A1
# CSNK1D = system: CSNK1D
# CSNK1E = system: CSNK1E
# 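Note: KINOMEscan kinase panel screen.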
SMILES,%Inh (CDK8) [%],%Inh (CDK9) [%],%Inh (CDKL1) [%],%Inh (CDKL2) [%],%Inh (CDKL3) [%],%Inh (CDKL5) [%],%Inh (CHEK1) [%],%Inh (CHEK2) [%],%Inh (CIT) [%],%Inh (CLK1) [%],%Inh (CLK2) [%],%Inh (CLK3) [%],%Inh (CLK4) [%],%Inh (CSF1R-autoinhibited) [%],%Inh (CSF1R) [%],%Inh (CSK) [%],%Inh (CSNK1A1L) [%],%Inh (CSNK1A1) [%],%Inh (CSNK1D) [%],%Inh (CSNK1E) [%]
CCn1c(-c2nonc2N)nc2cncc(CNC3CCNCC3)c21.Cl [SB-747651],24,0,0,20,0,0,48,0,24,31,17,7,56,0,10,0,19,0,26,21
Cc1ccc(C(=O)Nc2ccc(Oc3ccc4nc(NC(=O)C5CC5)cn4c3)c(F)c2)c(=O)n1-c1ccccc1,87,0,41,99.6,0,0,0,0,36,0,5,2,0,0,100,24,0,29,0,0
C[C@@H](Oc1cc(-n2cnc3ccc(-c4ccncc4)cc32)sc1C(N)=O)c1ccccc1Cl [GSK483724],57,3,16,78,32,0,0,0,98.8,98.2,83,37,97.1,0,14,11,17,0,28,44
O=C(Nc1ccc(Oc2ccc3nc(NC(=O)C4CC4)cn3n2)c(F)c1)c1cccn(-c2ccccc2)c1=O,63,6,45,74,25,0,0,0,30,1,0,0,0,0,100,0,15,39,0,0
C[C@@H]1CNc2c(sc3ccc4nc(-c5ccncc5)ccc4c23)C(=O)N1,7,44,11,0,5,0,0,18,22,92.9,94,32,81,3,8,19,66,95,34,29
O=C(Nc1cccc(Oc2ccc3nccn3n2)c1)Nc1cccc(C(F)(F)F)c1,90.9,0,0,62,0,4,0,0,99.9,31,0,0,0,0,99.8,12,3,0,2,11
C[C@@H]1CCN(C(=O)N2CCCC2)C[C@@H]1N(C)c1ncnc2[nH]ccc12,24,0,24,11,0,5,9,0,13,4,8,0,24,0,0,0,0,27,0,13
Cc1ccn2nc(-c3ccc(F)cc3)c(-c3ccncc3)c2c1.Cl [GW457859],12,0,23,28,0,0,0,43,100,22,0,1,55,25,9,0,35,92.5,96.3,99.6
CN(c1ccc2c(c1)nc(NCc1ccc(F)cc1)n2C)c1ccnc(Nc2ccc(CS(C)(=O)=O)cc2)n1.Cl [GW813244],2,57,30,40,20,0,0,0,86,13,46,0,17,62,100,0,5,28,10,0
CC(=O)Nc1nc2cnc(Nc3cc(NC(=O)c4cccc(CC(C)(C)C#N)c4)ccc3C)nc2s1,67,10,50,99.5,41,0,0,28,68,0,0,0,7,28,99.7,7,11,31,6,0
